Hits are enriched below; roughly 9.2% of the tested compounds scored in any of these assays.
JMJD2E inh: blocks human JMJD2E demethylase activity. AID 2147. B2RXH2. JMJD2E catalytic domain, FDH-coupled NADH fluorescence (FDH is formaldehyde dehydrogenase). 1.6% of 230,000 active. Potency, µM (highest dose often 57.1 µM), without a hit: top-dose activity change, negative = inhibition, hits mostly inhibitors;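 also: 0% = wells with enzyme and -100% = buffer wells without enzyme; nearly all actives have a fitted effect of over 50% in size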
LMNA splice mod: modulators of lamin A splicing. HeLa LMNA splicing GFP/RFP minigene ratio, 48 h. Potency, µM (top dose mostly 46.1 µM), for inactives: at the top dose ratio change, negative = inhibition, hits mostly inhibitors. 0.01% of 200,000 active; active = well fitted inhibition curve with a large enough effect in the signal ratio, with a control signal flat, not every such curve was filed as active; inconclusive = small, poorly fitted or top-dose-only effect, or effect the other way, or a change in a side signal; the % refers to the signal ratio; also: % is scaled to controls: 0 for no effect and ±100 for the full control effect
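Read-out is the ratio of GFP to DsRed2 object intensity, acquired by 488 nm laser-scanning cytometry on HeLa lamin A-EGFP minigene reporter cells. Compound incubation 48 hrs at 37 °C in Opti-MEM with 2% FBS; DMSO 0.5% final.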
ALDH1A1 block: inhibitors of human aldehyde dehydrogenase 1A1 | 7.3% of 220,000 active | Purified ALDH1A1, NADH fluorescence, propionaldehyde substrate | Potency, µM (series often up to 75.3 µM), for the others: at the highest dose activity, negative = inhibition, actives largely listed as inhibitors | AID 1030;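 also: plate controls were no enzyme wells and a reference inhibitor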
Target sequence (P00352 whole entry, looked up): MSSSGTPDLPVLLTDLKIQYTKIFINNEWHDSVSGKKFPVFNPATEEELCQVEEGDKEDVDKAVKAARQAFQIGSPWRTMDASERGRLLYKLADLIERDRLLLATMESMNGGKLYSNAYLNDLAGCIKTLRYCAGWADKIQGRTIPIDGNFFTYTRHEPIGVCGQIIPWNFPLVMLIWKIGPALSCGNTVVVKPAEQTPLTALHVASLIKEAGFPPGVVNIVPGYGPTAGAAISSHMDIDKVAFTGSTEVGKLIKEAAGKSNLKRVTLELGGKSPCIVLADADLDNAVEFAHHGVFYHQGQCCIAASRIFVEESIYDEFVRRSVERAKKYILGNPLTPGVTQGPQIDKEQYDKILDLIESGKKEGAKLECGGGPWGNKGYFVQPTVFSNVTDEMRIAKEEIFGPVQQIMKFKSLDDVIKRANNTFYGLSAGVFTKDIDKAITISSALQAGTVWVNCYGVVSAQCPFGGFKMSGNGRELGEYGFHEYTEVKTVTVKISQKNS
HTT cytoprotect: Huntington cell model cytoprotection by ATP luminescence | 0.14% of 230,000 active | PC12 HTT-Q103 induced, cytoprotection, ATP luminescence, 40 h | Potency, µM (titrated, usually from 56.4 µM), without a hit: cytoprotection (ATP increase), most hits filed as activators; active = well fitted curve in the direction sought with a large enough effect; inconclusive = small, poorly fitted or top-dose-only effect, or another doubt; inactive = no such curve, though single readings can be large; an effect the other way counts as inactive or inconclusive; also: % of control where 0% means no effect; nearly all actives have a fitted effect of over 45% in size
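ATP quantification (ATPlite) reports survival of PC12 cells in which tebufenozide, 100 nM final, switches on Htt exon 1 with 103 glutamines linked to GFP; compounds are titrated.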
HPGD inh: inhibitors of human 15-hydroxyprostaglandin dehydrogenase (HPGD); P15428; purified HPGD, NADH fluorescence kinetic, PGE2 substrate; Potency, µM, inactives show top-dose activity change, negative = inhibition, usual class: inhibitors; 4.3% of 150,000 active; AID 894; also: % is scaled to controls: 0 for no effect and ±100 for the full control effect
Target sequence (P15428 whole entry, looked up): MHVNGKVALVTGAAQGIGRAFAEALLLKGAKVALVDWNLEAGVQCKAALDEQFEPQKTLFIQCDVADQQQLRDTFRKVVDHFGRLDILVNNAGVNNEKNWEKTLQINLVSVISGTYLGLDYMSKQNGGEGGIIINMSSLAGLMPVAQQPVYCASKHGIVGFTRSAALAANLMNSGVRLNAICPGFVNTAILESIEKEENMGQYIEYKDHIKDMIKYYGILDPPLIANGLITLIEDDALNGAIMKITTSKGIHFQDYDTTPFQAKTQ
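20 nM HPGD preincubated 15 min at room temperature with compound in 50 mM Tris-HCl pH 8, 0.01% Tween 20. Started with 1 mM NAD+ and 30 uM prostaglandin E2; NADH fluorescence (360/450 nm) read 5 times over 30-s intervals, last minus first.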
HTT aggregate: reduces HttQ103-GFP aggregates in PC12 cells. PC12 HttQ103-GFP aggregates, Acumen cytometry, 40 h. Potency, µM (doses to about 46.1 µM), for the others: at the highest dose activity change, negative = inhibition, most hits filed as inhibitors. 1.1% of 220,000 active; active = well fitted curve in the direction sought with a large enough effect; inconclusive = small, poorly fitted or top-dose-only effect, or another doubt; inactive = no such curve, though single readings can be large; an effect the other way counts as inactive or inconclusive; also: % is scaled to controls: 0 for no effect and ±100 for the full control effect; nearly all actives have a fitted effect of over 60% in size
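Compounds (qHTS titration) were added to PC12 cells expressing an ecdysone-driven HTT exon 1 Q103–GFP fusion after induction with 100 nM tebufenozide. Aggregate formation was measured as GFP objects in cell lysates.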
* = called active by the depositor; i = inactive; ? = inconclusive; · = not tested or not shown; ! = not active in a repeat; [ ] = dose if it differs, or a comment. Unless noted, calls follow the shape of the dose curve; as a rule, active = well fitted inhibition curve with a large enough effect (not every such curve was filed as active); inconclusive = small, poorly fitted or top-dose-only effect, or another doubt; inactive = no such curve, though single readings can be large or run the other way. Potency is read from the fitted curve at half-maximal effect.

SMILES | JMJD2E inh | LMNA splice mod | ALDH1A1 block | HTT cytoprotect | HPGD inh | HTT aggregate
N=C1/C(=C/c2cccn2Cc2ccc(Cl)cc2)C(=O)N=C2SC=CN12 | -12.8% | -4.0% | 0.4% | -1.3%[10 µM] | ? | -22.9%
CN(C#N)c1nc(Cl)nc(Nc2cccc(Cl)c2)n1 | -2.9% | -14.5% | 3.98µM* | -29.3%[10 µM] | -21.2% | 2.4%
O=C(OCc1nnc(-c2ccccc2)o1)c1ccc2ccccc2n1 | -4.9% | 9.4% | 5.2% | 19.6% | 25.1µM* | -18.1%
CCC(=O)/C=C/C1C(C)=CCCC1(C)C (centres undefined) | · | · | 12.6µM* | -1.4% | -6.7% | ·
CCCn1c(C)nc2c(NC3CCN(Cc4ccccc4)C3)nc(C)nc21 (centres undefined) | -4.4% | · | -7.7% | -41.5% | -8.6% | ·
CCSC1=NC2(CCCCC2)Nc2sc3c(c21)CCCC3 | ? | 13.4% | 7.08µM* | -29.8% | 4.47µM* | ?
CN1CCCc2cc(C=O)ccc21 | -4.3% | -7.8% | 0.199µM* | 9.4%[1.9 µM] | ? | -6.7%
COc1ccc(/C=C/C(=O)Nc2ccccc2C(=O)O)cc1OC | ? | ? | -3.0% | -50.8% | 14.1µM*! | -7.4%
CC(=O)C1=C(C)NC2(O)c3ccccc3C(=O)C12O (centres undefined) | 1.7% | · | 11.2µM* | · | · | ?
CC(C)N(C(=O)c1sc2cc([N+](=O)[O-])ccc2c1Cl)C(C)C | -1.7% | 1.6% | ? | 5.7% | 28.2µM* | 0.4%
CN(c1ccc(O)cc1)c1nc(-c2cccs2)cs1 | 3.5% | 0.1%[46 µM] | 6.8% | 31.8%[10 µM] | · | 15.0%[9.22 µM]
C[N+]12CCCC[C@@H]1CCC(=C(c1cccs1)c1cccs1)C2 (some centres undefined) | · | · | · | -22.0% | · | -23.9%
CCOc1ccc(-c2csc(Cn3c(CN4CCN(C)CC4)nc4ccccc4c3=O)n2)cc1 | -7.7% | -20.3% | 14.1µM* | 19.2%[10 µM] | · | 30.7%
CCOC(=O)c1cnc2nc(C)[nH]n2c1=O | ? | 3.1% | -3.6% | 5.1% | -2.7% | -11.5%
O=C(CSc1nc2ncccc2[nH]1)c1ccc2c(c1)OCO2 | 8.0% | · | · | -4.2%[10 µM] | · | -2.7%[9.22 µM]
Cc1ccc(C)c(N2CCN(C(=O)c3ccc(NS(=O)(=O)c4c(C)noc4C)cc3)CC2)c1 | 2.0% | ? | -15.7% | -40.2% | -14.4% | ?
Cc1ccc2[nH]c(=O)c(-c3noc(CC(C)C)n3)cc2c1 | ? | · | · | 1.8%[10 µM] | · | 6.4%[9.22 µM]
Cn1c(=O)c2c(-c3ccncc3)c3c(nc2n(C)c1=O)-c1ccccc1C3=O | · | · | · | -17.3%[10 µM] | · | ·
COc1ccc(OCC(=O)Nc2nc(-c3ccc(Br)cc3)ns2)cc1 | · | -9.0%[46 µM] | · | · | · | ·
CC(=O)c1ccc(NC(=O)CSCC(=O)Nc2ccc3ccccc3c2)cc1 | 4.1% | -1.8% | ? | -3.4% | -12.3% | 5.1%
CN1CCN(c2ncc3c(n2)CCN(Cc2ccc(Br)s2)C3)CC1 | · | -5.9%[46 µM] | · | · | · | ·
CN1CCc2nc3sc(C(=O)Nc4ccccc4OC(F)(F)F)c(N)c3cc2C1 | · | -10.2%[46 µM] | · | · | · | ·
CCCOc1ccc(OCCSc2nnc(N)s2)cc1 | 1.9% | ? | 7.4% | -43.2% | 5.01µM* | -28.8%
CN1Cc2cc(C(=O)c3cc(Cl)cc(CSc4ncccn4)c3O)cnc2NC1=O | 4.2% | ? | 28.2µM* | -100.4% | 14.1µM* | ?
CCC1S/C(=N\S(=O)(=O)c2cccs2)N(C2CCCCC2)C1=O (centres undefined) | -1.4% | 6.7% | 7.94µM* | -24.1%[10 µM] | -8.2% | -9.9%
SMILES | JMJD2E inh | LMNA splice mod | ALDH1A1 block | HTT cytoprotect | HPGD inh | HTT aggregate
COc1cc2c(cc1NC(=O)CSc1ccc(C)cc1)oc1ccccc12 | ? | 0.1% | -12.0% | -20.8% | ? | -15.3%
Cc1ccc(Nc2nc3nonc3[nH]c2=O)cc1Cl | -2.3% | -2.3%[9.22 µM] | ? | -121.9% | · | 22.4µM*
O=C(Oc1ccccc1/C=C\C(=O)c1cc2ccccc2o1)c1ccccc1 | -15.0% | -13.2% | 11.2µM* | 13.4%[0.074 µM] | -23.5% | ?
CC(NC(=O)OC(C)(C)C)C(=O)Oc1cc2oc(=O)cc(-c3ccccc3)c2cc1Cl (centres undefined) | ? | -28.7% | ? | -26.5%[10 µM] | ? | 6.31µM*
Cc1nc(NCCN2CCOCC2)c2nnn(Cc3ccccc3Cl)c2n1 | 2.8% | -13.9% | 15.8µM* | -8.8% | -12.1% | 2.6%
Cc1ccc(-n2c(C)cc(C3N=C(N)Nc4nc5ccccc5n43)c2C)c(C)c1 (centres undefined) | -5.2% | -10.0% | 12.6µM* | -21.7%[10 µM] | -6.3% | -5.8%
CCCCOc1ccc(Cl)cc1CSc1n[nH]c(C)n1 | 2.8% | 12.0% | 5.9% | -35.1% | -8.4% | -5.6%
O=C(COc1ccccc1F)NC12CC3CC(CC(C3)C1)C2 | -2.9% | · | · | -17.4%[10 µM] | · | -13.7%[9.22 µM]
Cc1cc(C)cc(NC(=S)Nc2cccc3cnccc23)c1 | 20µM* | · | 11.2µM* | -13.3%[10 µM] | · | 1.0%
CC(=O)c1ccc(N2Cc3ccccc3C3(CCOCC3)C2=N)cc1 | -22.8% | · | -7.8% | -43.1% | · | -0.1%
NC(=O)COC(=O)c1ccc(S(=O)(=O)NCc2ccco2)cc1 | 2.8% | ? | 4.6% | -7.7% | · | 14.9%
CC1=CCC(C(C)(C)O)CC1 (centres undefined) | · | ? | · | -87.4% | · | 28.2%
Cc1cnc(CNc2ccnc(-c3cccc(NS(C)(=O)=O)c3)n2)cn1 | · | -4.3% | 8.9% | -20.1% | · | ·
CCOC(=O)C1=C(C)NC2=C(C1c1ccc([N+](=O)[O-])cc1)S(=O)(=O)c1ccccc12 (centres undefined) | -3.6% | ? | 2.51µM* | 5.6% | -24.0% | 14.6%
CN(c1ccccc1)S(=O)(=O)c1cccc(C(=O)NCCc2ccc(O)c(O)c2)c1 | 14.1µM* | -23.7%[46 µM] | 28.2µM* | 15.5% | · | ?
Cc1cc(C)nc(N(C#N)Cc2ccc([N+](=O)[O-])cc2)n1 | 1.4% | · | 1.3% | 10.8%[10 µM] | · | 8.7%[9.22 µM]
COc1ccc(Cc2ccccc2C(=O)O)c2ccccc12 | · | · | 8.4%[13.5 µM] | 9.2%[10 µM] | -2.6% | ·
CC1=NN(c2ccc(C)c(C)c2)C(=O)/C1=C\C=C\c1ccc([N+](=O)[O-])o1 | -19.4% | · | 8.91µM* | ? | · | -3.8%
